Bioassay records as filed in PubChem BioAssay.
SENP8 block-1 – blocks human SENP8 cleavage of Nedd8 substrate. AID 602440. recombinant SENP8, Nedd8 substrate fluorescence. inhibition, % at 20 µM. actives 0.64% (n = 360,000); in the data active = inhibition mostly above about 40%, no sharp cut-off; inactive = mostly below about 27%
Target sequence (Q96LD8 whole entry, looked up): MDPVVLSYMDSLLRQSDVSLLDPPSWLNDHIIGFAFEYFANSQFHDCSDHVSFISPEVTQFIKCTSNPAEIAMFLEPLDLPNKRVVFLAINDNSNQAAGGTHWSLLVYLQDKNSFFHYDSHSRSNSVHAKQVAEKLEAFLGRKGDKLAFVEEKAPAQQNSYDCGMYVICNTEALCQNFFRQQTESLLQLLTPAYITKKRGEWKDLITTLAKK
AHR act – activators of human aryl hydrocarbon receptor; AHR-responsive luciferase reporter cells, luminescence; actives 2.5% (n = 320,000); activation, % at 5 µM; P35869; in the data active = activation above about 47%;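 also: 0% = vehicle wells and 100% = reference agonist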
EBI2 antag – antagonists of human EBI2 receptor | P32249 | EBI2 beta-arrestin recruitment, luminescence, 7a,25-OHC stimulated | inhibition, % at 5 µM | actives 0.81% (n = 360,000) | AID 651636; in the data active = inhibition above about 38%;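 also: enzyme fragment complementation signal reports receptor beta-arrestin coupling in cells; 0% = agonist plus DMSO wells and 100% = wells without agonist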
SENP8 block-2 – blocks the human protease SENP8; purified SENP8, Z-RLRGG-aminoluciferin cleavage, luminescence; inhibition, % at 10 µM; actives 1.2% (n = 330,000); AID 2540; in the data active = inhibition above about 50%
SENP6 block – SENP6 protease inhibition; Q9GZR1; Recombinant SENP6 catalytic domain, aminoluciferin luminescence; inhibition, % at 10 µM; actives 1.8% (n = 330,000); AID 2599;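 active = inhibition above about 50% at the single tested dose, limit read from the data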;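 also: plate controls were DMSO wells with enzyme for no effect and DMSO wells lacking enzyme for full effect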
SENP7 block – blocks the human protease SENP7. Q9BQF6. AID 434973. actives 1.5% (n = 330,000). inhibition, % at 5 µM. recombinant SENP7, Z-RLRGG-aminoluciferin luminescence, 40 min;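 active = inhibition above about 50% at the single test dose, limit read from the data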;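 also: plate controls were DMSO with enzyme for no effect and no enzyme buffer wells for full effect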
SENP8 confirm – human SENP8 inhibition, confirmed. Recombinant SENP8, Z-RLRGG-aminoluciferin luminescence, 60 min. actives 40% (n = 6,200). inhibition, % at 12.5 µM. shares compounds with SENP7 block;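 active = mean inhibition across replicates above about 50%, limit read from the data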
SENP6 conf – human SENP6 inhibition, confirmed; inhibition, % at 12.5 µM; recombinant SENP6, Z-RLRGG-aminoluciferin luminescence; actives 58% (n = 6,200); shares compounds with SENP7 block
SENP7 conf – human SENP7 inhibition, confirmed; AID 488917; actives 69% (n = 6,200); inhibition, % at 12.5 µM; recombinant SENP7, Z-RLRGG-aminoluciferin luminescence, 40 min; shares compounds with SENP7 block
Casp3 SENP sel – caspase-3 inhibition (SENP selectivity assay). shares compounds with SENP7 block. purified caspase-3, Z-DEVD-aminoluciferin luminescence, 60 min. inhibition, % at 12.5 µM. actives 60% (n = 6,200);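 active = mean inhibition above about 50%, limit read from the data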;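 also: plate controls were enzyme with DMSO for no effect and wells without caspase-3 for full effect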
Target sequence (P42574 28-227 limits assumed): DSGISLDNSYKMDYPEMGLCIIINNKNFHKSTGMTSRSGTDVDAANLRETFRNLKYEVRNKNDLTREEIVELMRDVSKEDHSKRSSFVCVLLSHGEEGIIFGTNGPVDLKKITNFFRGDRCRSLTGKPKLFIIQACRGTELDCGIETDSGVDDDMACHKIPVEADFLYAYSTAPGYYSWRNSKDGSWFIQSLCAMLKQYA
Luc interf – counter-screen for SENP inhibitors: luminescence interference; inhibition, % at 12.5 µM; shares compounds with SENP7 block; Pre-incubated SENP8/Z-RLRGG-aminoluciferin, luciferase luminescence interference; actives 39% (n = 6,200);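 active = mean inhibition above about 50% when retested at one dose, limit read from the data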;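 also: plate controls were DMSO wells with completed reaction for no effect and substrate without enzyme for full effect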
Active calls of the source: *; i = inactive; nt = no result given. The list is not random: actives were taken first. Their share in the collection is about 5%.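 The calls were made as follows, unless noted: active = mean inhibition above about 50% in the one-dose retest (limit read from the data); inactive = the rest.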

SMILES | SENP8 block-1 | AHR act | EBI2 antag | SENP8 block-2 | SENP6 block | SENP7 block | SENP8 confirm | SENP6 conf | SENP7 conf | Casp3 SENP sel | Luc interf
O=C1/C(=C/c2ccc(O)cc2)COc2ccccc21 | -10 | 1 | 3 | 83* | 95* | 93* | 94* | 90* | 94* | 66* | 89*
COc1cc(-c2noc(C)c2-c2ccc(N(C)C)nc2)cc(OC)c1OC | -42 | 5 | -22 | 10 | -2 | -5 | nt | nt | nt | nt | nt
CC(=O)Nc1ccc(C(=O)Nc2ccc3c(c2)OCCO3)cc1 | 11 | 11 | -10 | -9 | 5 | 1 | nt | nt | nt | nt | nt
Cc1nn(Cc2ccccc2Cl)c(C)c1C(=O)NCCN1C(=O)S/C(=C\c2ccccc2)C1=O | 7 | -2 | 20 | -2 | -9 | 66* | -11 | -4 | -2 | -2 | -8
CCOC(=O)c1sc(NC(=O)c2cccs2)cc1C | -52 | -3 | 3 | 66* | 83* | 91* | 28 | 75* | 98* | 81* | 10
CCCCOC(=O)Nc1ccc2c(C)cc(=O)oc2c1 | -294 | 2 | -1 | 35 | -34 | 62* | 3 | 3 | 50* | 48 | 15
Cc1cc(NC(=O)c2ccoc2C)ccc1Br | 4 | 32 | 0 | 97* | 100* | 97* | 98* | 99* | 102* | 95* | 96*
Cc1cccc(Nc2cc(=O)n(C)c(=O)[nH]2)c1 | 7 | 6 | -9 | -4 | -10 | 6 | nt | nt | nt | nt | nt
COc1ccc(S(=O)(=O)N/N=C(/C)c2ccncc2)cc1 | -1 | 4 | 4 | -7 | 5 | 5 | nt | nt | nt | nt | nt
O=C(Nc1ccc(F)c(Cl)c1)c1nsc(Cl)c1Cl | 15 | 30 | 11 | 91* | 93* | 96* | 53* | 74* | 87* | 80* | 27
C/C(=N\NC(=O)c1cc(-c2ccncc2)nc2ccccc12)c1ccc(OC(F)F)cc1 | 26 | 14 | 20 | 2 | 0 | 7 | nt | nt | nt | nt | nt
Cc1cn([C@H]2C[C@H](O)[C@@H](CCC(=O)NCc3cccc4ccccc34)O2)c(=O)[nH]c1=O | 15 | nt | -6 | nt | nt | nt | nt | nt | nt | nt | nt
C=CCn1c(Br)nc2c1c(=O)n(C)c(=O)n2C | 9 | -1 | 7 | -1 | -11 | 0 | nt | nt | nt | nt | nt
O=C(O)c1ccc(-c2noc(-c3ccccc3C(F)(F)F)n2)cc1 | 18 | 8 | -4 | 67* | 82* | 4 | 5 | 29 | 43 | 38 | 46
O=C(Cn1cc(C(F)(F)F)ccc1=O)N/N=C/c1ccc(Cl)cc1 | 10 | -1 | 5 | -10 | -7 | -3 | nt | nt | nt | nt | nt
CNc1nc(-c2ccc(Cl)cc2)cs1 | 10 | -1 | -6 | 30 | 62* | 20 | 54* | 58* | 82* | 51* | 26
CCN(CC)C(=O)CCCC(=O)N(CC)CC | 0 | 2 | -4 | -7 | -9 | -7 | nt | nt | nt | nt | nt
O=C(O)c1ccc(-c2noc(-c3cccc(Cl)c3)n2)cc1 | 11 | 7 | -7 | 98* | 97* | 97* | 98* | 99* | 102* | 98* | 95*
Cc1c(N=Cc2ccc(Br)s2)cccc1[N+](=O)[O-] | 16 | 2 | -5 | -12 | -9 | -5 | nt | nt | nt | nt | nt
CC(=O)Nc1cccc(NC(=O)c2cc3ccccc3o2)c1 | 4 | 8 | 11 | 62* | 84* | 84* | 79* | 78* | 95* | 88* | 83*
Cc1ccc(/C=N/c2sc3c(c2C#N)CCC3)o1 | 16 | 5 | -5 | 90* | 93* | 91* | 5 | 84* | 94* | 36 | 52*
CCOc1ccc(/C=N/n2c(C3CCCCC3)n[nH]c2=S)cc1 | 12 | -1 | 11 | -1 | -2 | -4 | nt | nt | nt | nt | nt
COc1ccccc1NC(=O)c1cc2ccccc2o1 | 29 | 74* | 10 | 34 | 57* | 44 | 46 | 42 | 78* | 50 | 54*
CNC(=O)c1[nH]nc2c1CCc1cc(OC)ccc1-2 | 22 | -6 | -15 | -3 | -40 | 8 | nt | nt | nt | nt | nt
O=C(/C=C/c1ccco1)Nc1ccccc1C(=O)O | -10 | 6 | -13 | 88* | 93* | 83* | 93* | 94* | 101* | 97* | 93*
SMILES | SENP8 block-1 | AHR act | EBI2 antag | SENP8 block-2 | SENP6 block | SENP7 block | SENP8 confirm | SENP6 conf | SENP7 conf | Casp3 SENP sel | Luc interf
Cc1ccc(S(=O)(=O)N2CCOCC2)cc1NC(=O)COC(=O)Cc1ccccc1 | 0 | 0 | 8 | 6 | 11 | 4 | nt | nt | nt | nt | nt
CCOCCCNS(=O)(=O)c1ccccc1 | 13 | -3 | -1 | -10 | -12 | -1 | nt | nt | nt | nt | nt
O=C(N/N=C/c1cccs1)c1n[nH]c2c1CCCC2 | 23 | -5 | -3 | 84* | 89* | 92* | 7 | 89* | 100* | 96* | 54*
O=C(c1ccc(Br)cc1)c1cc2ccc(O)cc2oc1=O | -112 | 4 | -1 | 92* | 90* | 51* | 92* | 95* | 101* | 96* | 95*
O=c1[nH]c(C(Cl)(Cl)Cl)nc2ccc3ccccc3c12 | 7 | 41 | -9 | 74* | 88* | -11 | -24 | 71* | 80* | 60* | 18
CCOC(=O)C(=O)/C(C#N)=C/Nc1ccc(F)cc1 | 4 | 3 | -12 | -10 | -20 | 2 | nt | nt | nt | nt | nt
COc1ccc(NC(=O)CC2Nc3cccc4cccc(c34)NC2=O)cc1 (configuration not stated) | -64 | 57* | -3 | 59* | 93* | 67* | 3 | 4 | 12 | 8 | 2
Cc1ccc(C(=O)Nc2ccc(Cl)cn2)cc1 | 16 | 2 | 9 | 59* | 75* | 59* | 48 | 64* | 90* | 78* | 36
NS(=O)(=O)c1ccc2nc(NC(=O)Nc3ccccc3F)sc2c1 | -4 | -2 | 6 | 59* | 76* | 59* | 69* | 71* | 90* | 58* | 76*
Cc1ccc2ccccc2c1C(O)c1ncc(-c2ccc(Cl)cc2)[nH]1 (configuration not stated) | 8 | nt | -2 | nt | nt | nt | nt | nt | nt | nt | nt
Cc1ccc(/C=N/NC(=O)C2COc3ccccc3O2)s1 (configuration not stated) | 7 | 1 | 8 | -7 | -20 | 8 | nt | nt | nt | nt | nt
